# Screening data deposited in PubChem by National Center for Advancing Translational Sciences (NCATS).
# The entries come from a sample that favours hits as a whole.
# Pf Dd2 growth: qHTS Primary assay for Inhibitors of Plasmodium falciparum Dd2 growth in vitro. P. falciparum Dd2 growth, SYBR Green, 72 h. Potency, µM (titrated, usually from 28.9 µM), hits mostly inhibitors. 4.3% of 120,000 active. AID 1347417, 2020; active = well fitted inhibition curve with a large enough effect; note: nearly all actives have a fitted effect of over 65% in size
#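 Infected erythrocytes (Dd2, 0.3% parasitemia, 2.5% hematocrit final) are added to compound in RPMI-1640/Albumax II medium, grown 72 h at 37C in low oxygen, then lysed with saponin/Triton-X containing SYBR Green and read by fluorescence.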
# Numbers stand for hits; i = inactive; [ ] = dose if it differs, or a comment.
SMILES,Pf Dd2 growth
O=C(O)C1CCc2nnc(C3CCN(C(=O)c4ccc5c(c4)OCO5)CC3)n21 (stereo not given),i
Cc1cc2nc3n(c(=O)c2n1CC(=O)Nc1ccccc1)CCCCC3,i
COc1cccc(CN2CCC(C(Cc3ccccc3F)N(C)C(=O)c3cccs3)CC2)c1O (stereo not given),i
O=C(CCn1cccn1)N1CCC2(CC1)CN(Cc1ccccc1)CC2CO (stereo not given),i
Cc1ccc(CN2CC(Oc3ccccc3C(=O)NC3CC3)C2)o1,i
COCCCNC(=O)C1COC2(CCCCC2)N1C(=O)c1c(OC)cccc1OC (stereo not given),6.3µM
O[C@H]1[C@H](NCc2cccc(C(F)(F)F)c2)[C@@H](c2ccc(N3CCOCC3)nc2)C[C@H]1O,i
CCc1cccc(NC(=O)Cn2c(C)cc3nc4n(c(=O)c32)CCCCC4)c1,i
N#Cc1cccc(CN[C@@H]2CO[C@H](CNS(=O)(=O)c3ccccc3)[C@H]2O)c1,i
CN1c2cc(C(=O)Nc3ccc(C#N)cc3)ccc2C(=O)N2CCCCC21 (stereo not given),i
COCCNC(=O)c1ccc2c(c1)ncn2-c1cc(C)ccc1OC,i
N#Cc1c(Nc2cccc(F)c2)sc(C(=O)c2ccc(Cl)cc2)c1N,i
CN(Cc1cccnc1)C1CN(S(=O)(=O)c2ccc3c(c2)OCCO3)C1,i
CC(C)c1ccc(NS(=O)(=O)c2ccc3[nH]c(=O)ccc3c2)cc1,i
CC(=O)Nc1ccc(N(C(=O)Cn2nnc3ccccc32)C(C(=O)NCc2ccccc2)c2ccc(C)cc2)cc1 (stereo not given),11µM
NCC(=O)N1CCCC(N2CCN(c3cccc(C(F)(F)F)c3)CC2)C1 (stereo not given),i
Cc1ccc(NC(=O)C(=O)NCC(c2cccnc2)N2CCN(Cc3ccccc3)CC2)cc1 (stereo not given),i[0.594 µM]
CCc1ccc(NC(=O)C2CCCN(S(=O)(=O)c3cccc4cccnc34)C2)cc1 (stereo not given),14µM
COc1cccc(NC(=O)N(Cc2cn(C)c3ccccc23)C2CCCCC2)c1,2.8µM
CC1(C(=O)NCCc2ccccn2)CCc2cnc(NCc3ccccc3)nc21 (stereo not given),i
Cn1c(CN2CCC3(CCNCC3)C2)nc2ccccc21,i
CC(C)CSc1ccccc1NC(=O)c1sc2nc(-c3ccncc3)ccc2c1N,3.2µM
NC(=O)CN1C(=O)C2(SCC(=O)N2c2cccc(F)c2)c2ccccc21 (stereo not given),i
COc1ccc(S(=O)(=O)Nc2ccc3c(c2)N(C(C)=O)CCC3)cc1F,10µM
COc1ccc(CN2CC3(CCN(C(=O)Nc4ccccc4)CC3)C2=O)cc1,i
SMILES,Pf Dd2 growth
CCc1ccccc1OCC(=O)c1ccc2c(c1)N(CCCC(=O)NCC1CCCO1)C(=O)CO2 (stereo not given),i
O=C([C@@H]1C[C@@H](O)[C@H](O)[C@@H]2NC(=S)N(c3ccc(F)cc3)[C@@H]21)N1CCCCC1,i
COc1ccc(F)c(-c2nc(COc3ccc(-n4cnnc4)cc3)c(C)o2)c1,i
C[C@@H](NS(=O)(=O)c1ccccc1)c1onc(-c2ccc(Cl)cc2)c1C(=O)O,i
CN1[C@@H](CCC(=O)NCc2ccccc2)CNC(=O)[C@@H]2[C@H]1CCN2Cc1ccc(O)cc1,i
Cc1ccccc1NC(=O)Cn1c(C)cc2nc3n(c(=O)c21)CCCCC3,i
O=C(O)c1ccc(CN2CC[C@@H](c3ccc4ccccc4c3)[C@H](O)C2)cc1,i
O=C(NC1CCN(C(=O)N2CC3CC(C2)[C@H]2CCCC(=O)N2C3)CC1)c1ccccn1 (stereo not given in full),i
CC(=O)Nc1cccc(-c2csc(CN3CCCC(C)(NC(C)=O)C3)c2)c1 (stereo not given),i
O=C(c1ccc(Cl)cc1)N1CC2(CCN(CC3CCCCC3)CC2)Cc2ccccc21,5.6µM
COc1ccccc1-c1nnc([C@H]2CCN(Cc3cccnc3)C2)o1,13µM
O=C(c1c(OCC2CC2)cc(=O)n2c1CCCCC2)N1CCc2ccccc2C1,i
Cc1cc(C(=O)N[C@@H]2CN(Cc3ccccc3)C[C@H]2CN(C)C)n[nH]1,i
CCOc1ccc(CNC(=O)C2CCN(Cc3cc4ccccc4n3Cc3ccccc3C)CC2)cc1,i
COCCn1c(C)cc(O)c(C(c2ccc(F)cc2)N2CCN(c3ccccc3)CC2)c1=O (stereo not given),i
c1ccc(CN2CC[C@H](c3nnc(-c4ccncc4)o3)C2)cc1,i
CCC1CN(C(=O)N2CCC(C(=O)NCCN(CC)CC)CC2)c2cc(C)ccc2O1 (stereo not given),i
CCCc1noc(-c2cn(C3CCN(C(=O)c4ccc[nH]4)CC3)nn2)n1,i
Cc1ccc(CC(=O)N2[C@@H]3CC[C@H]2CC(NC(=O)c2ccncc2)C3)cc1 (stereo not given in full),i
COc1ccc2[nH]c(C(=O)N3CCC4(CC3)CC(c3nc(C)no3)N(C)C4)cc2c1 (stereo not given),7.9µM
CCCCn1cc(S(=O)(=O)c2ccc(OC)cc2)c(=O)c2cc(F)c(N3CCOCC3)cc21,11µM
CC(C)(C)OC(=O)N1CCC(c2c(C(=O)N3CCN(C(=O)c4ccco4)CC3)cnn2-c2cccc(Cl)c2)CC1,10µM
COCCNC(=O)C1COC2(CCN(C(=O)c3ccc(F)cc3)CC2)N1C(=O)c1ccccc1 (stereo not given),i
CC(C)NC(=O)N[C@H]1C[C@H]2C(=O)NC[C@@H](CCC(=O)N3CCCCC3)N2C1,i
CC1CCN(CC(=O)N2CCC(c3nc4ccccc4o3)CC2)C1=O (stereo not given),i
SMILES,Pf Dd2 growth
COc1ccccc1-c1nnc([C@H]2CCN(C3CCOCC3)C2)o1,i
CN(C)C(=O)c1ccc(-c2cc(NC3CCCC3)nc3[nH]ccc23)o1,8.9µM
CC(C)c1ccc(S(=O)(=O)c2nnn3c2nc(N2CCCC2)c2sccc23)cc1,i
COc1cccc(C(=O)N2CCCC2c2nncn2CCN(C)C)c1C (stereo not given),i
COc1ccc(C(=O)Nc2cc3c(cc2C(=O)c2ccccc2Cl)OCCO3)cc1,i
CCn1c(=O)n(CC)c2cc(N3CCCCC3)c(NC(=O)Nc3cc(C)cc(C)c3)cc21,10µM
Cc1nc2c(c(N[C@@H]3COCC[C@H]3OCc3ccccn3)n1)CCC2,i
COc1ccc(N2CCC(NC(=O)c3cccc(N(C)C)c3)C2=O)cc1 (stereo not given),i
CN(CC(=O)N1CCC(CCOc2ccccc2F)C1)S(=O)(=O)c1cccs1 (stereo not given),i
COCCc1noc([C@@H]2CN(C(=O)CC3=CCCCC3)C[C@H]2CO)n1,i
O=C(Nc1ccc(Oc2ccccc2)cc1)N[C@H]1CO[C@H]2[C@@H]1OC[C@H]2OC(=O)Nc1cccc2ccccc12,i
Cc1cc(C)n(-c2ccc(F)cc2CN2CCCC(CO)(Cc3ccccc3)C2)n1 (stereo not given),8.9µM
Cc1ccc(NS(=O)(=O)c2ccc3[nH]c(=O)ccc3c2)cc1N(C)C,i
C[S+](=O)([O-])c1ccc(-c2nc(C(=O)N3CCN(c4ncccn4)CC3)n3ccccc23)cc1,7.08µM
CCOc1ccccc1N1CCN(Cc2ccc(=O)n(CC)c2)CC1,i
Cn1nc(-c2ccc3c(c2)OCCO3)nc1N1CCCCC1,i
CN(C)C(=O)c1nc(-c2ccc(Cl)nc2)c2ccccn12,i
CCC(=O)N1CCN(c2nc3c(s2)CN(C(=O)CC)CC3)CC1,i
COCC(=O)N1CCCN(C(=O)CSc2ccncc2)CC1,i
COCCOC1CN(C2CCN(C(=O)c3ccc(OC)c(F)c3)CC2)C12CCCCC2 (stereo not given),i
O=C(Nc1cc(F)c(F)c(F)c1)N1CCC(OC2CCN(Cc3ccccc3)CC2)CC1,i
O=C(NCC1CN(C(=O)Cc2ccc(OC(F)(F)F)cc2)CC12CN(c1ccccc1)C2)Nc1ccccc1 (stereo not given),i
